# mHTT-CaM PPI inh = disrupts binding of mutant huntingtin to calmodulin | actives 3.6% (n = 190,000) | AlphaScreen His-mHTT/GST-CaM binding, luminescence | P42858 | inhibition, % at 15 µM;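 also: 0% = both proteins with DMSO and 100% = one protein alone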
# Pf apPOL block = Pf-apPOL DNA polymerase inhibition; Recombinant Pf-apPOL, molecular beacon fluorescence, 1.5 h; inhibition, % at 10 µM; actives 0.25% (n = 210,000); AID 1794808
# * = called active by the depositor; . = no result shown. The entries come from a sample that favours hits as a whole. Rule as the data show it: active = inhibition above about 50%; inactive = the rest.
SMILES,mHTT-CaM PPI inh,Pf apPOL block
Cc1ccccc1-n1nc2c(c1NC(=O)c1cccc(C(F)(F)F)c1)CSC2,100*,-9
Cc1ccc(NC(=O)c2[nH]c3cc(C)sc3c2CN2CCOCC2)c(Cl)c1,20,26
O=C(NC1CCCC1)C1CCN(c2nc3ccsc3c(=O)n2Cc2ccccc2)CC1,2,-3
COc1ccc(Cl)cc1NC(=O)c1c(NCc2cccnc2)sc2c1CCC2,93*,-16
Cn1nc(C(=O)NCc2ccc(F)cc2)c2c1CCN(C(=O)c1cccs1)C2,0,-12
CC(C)(C)C(=O)N(CCc1cccs1)C1CC1,-4,4
CCOc1ccccc1NC(=O)C1c2ccccc2C(=O)N2CCc3ccccc3C12 (centres undefined),15,1
CC(C)C[C@@H](COc1ccccc1)N1CCN(CCc2ccccc2)CCC1=O,84*,-10
CC(C)N1CCn2c(nc3cc(C(=O)NCc4ccc(F)cc4)ccc32)C1=O,-6,0
COC1CCN(C(=O)c2ccc3nsnc3c2)CC1,-9,0
NC(=O)CSc1nc2ccccc2n1CCOc1ccc(Cl)cc1,64*,2
O=C1Nc2ccc(F)cc2/C1=C\c1c(Cl)cccc1Cl,100*,-3
CC(=O)c1cccc(N2COc3ccc(Cl)cc3C2)c1,22,-6
O=c1oc2cc3occ(-c4ccc(Cl)cc4)c3cc2c2c1CCC2,-2,80*
COc1ccc(-c2cc(C(F)(F)F)n3nc(C(=O)O)c(Cl)c3n2)cc1OC,83*,2
Cc1ccccc1/C=C1/SC(=Nc2ccccc2Cl)NC1=O,33,-1
Cc1cc(OCC(O)CNC(C)c2ccccc2)ccc1Cl (centres undefined),100*,-4
Cc1cccc(C)c1Nc1c(-c2ccccn2)nc2ncccn12,100*,1
O=c1ccc(-c2ccc(Cl)cc2)nn1CCNS(=O)(=O)c1ccc2c(c1)CCCC2,80*,-10
Cc1oc2ccn(Cc3ccc(F)cc3)c(=O)c2c1C(=O)N1CCCCC1,59*,1
OCCOCCNc1ncnc2c1c(-c1ccccc1)cn2-c1cccc(C(F)(F)F)c1,23,0
COc1ccc(C)cc1NC(=O)C(NS(=O)(=O)c1cccs1)C(C)C (centres undefined),0,-1
CCS(=O)(=O)N1CCN(c2ccc([N+](=O)[O-])c(NC3CC3)c2)CC1,0,-8
CCCC(=O)NC(c1ccccc1OC)c1cc(Cl)c2cccnc2c1O (centres undefined),51*,-12
O=C(O)c1ccc(-n2c(/C=C/c3ccc([N+](=O)[O-])cc3)nc3ccccc3c2=O)cc1,-6,-5
SMILES,mHTT-CaM PPI inh,Pf apPOL block
O=c1c2ccccc2c(-c2ccccc2)nn1-c1cc(N2CCN(CCO)CC2)ccc1[N+](=O)[O-],46,-4
Cn1nc(C(=O)NCc2ccccc2)c2c1CCN(C(=O)c1ccc(Cl)cc1)C2,0,-3
O=C(Nc1cccc(F)c1)N1CCC2(CC1)Nc1cccnc1NC2=NCc1ccccc1,99*,-9
O=C(CN1C(=O)C2C3c4ccccc4C(c4ccccc43)C2C1=O)Nc1cccc(Cl)c1 (centres undefined),100*,0
O=C(NC(Nc1cccc(Cl)c1)C(Cl)(Cl)Cl)c1cccnc1 (centres undefined),4,-9
N#Cc1c(C(F)(F)F)cc(-c2cccs2)[nH]c1=O,-12,1
CCN1C(=O)/C(=C2\C=Cc3ccccc3N2CC)SC1=Nc1ccccc1,97*,-2
CC1(C)Oc2ccc(Br)cc2C2CC(c3cccs3)=NN21 (centres undefined),59*,-3
CCOC(CNC(=O)c1cnn2c(C)c(Cc3cccc(Br)c3)c(C)nc12)OCC,4,-7
O=C(CSC1=NCCS1)NCCSCc1ccco1,.,-3
Cc1ccc(CNC(=O)c2ccc(-c3ccnc(N4CCCC4)n3)cc2)cc1,-4,-11
Cc1ccc(-c2nc(-c3ccc(-n4cccn4)nc3)no2)cc1F,-9,0
CC(C)(C)N=C1Nc2ccccc2NC12CCCN(C(=O)Cc1ccccc1F)C2 (centres undefined),65*,-2
Cc1onc(-c2ccccc2Cl)c1C(=O)Nc1nnc(-c2cccs2)o1,82*,-146
O=C(Nc1ccc(Br)cc1)C1CCN(c2cc(N3CCCC3)ncn2)CC1,21,-7
CC(C)=CCOc1ccc2c(c1)OC(=Cc1cccc(C)c1)C2=O,-5,2
Cc1ccc(NCC(O)Cn2c(C)c(C)c3ccccc32)cc1C (centres undefined),71*,-2
COc1ccc(N2CC(c3nnc(NC(=O)Cc4ccccc4C)o3)CC2=O)cc1 (centres undefined),49,-3
COc1cccc2c1NC(c1ccccc1Br)C1CC=CC21 (centres undefined),38,3
CN1C(=O)C2CCCCN2c2ccc(C(=O)NCc3ccccc3)cc21 (centres undefined),-7,-5
Cc1ccc(CN(Cc2cccnc2)C(=O)Nc2ccc(Cl)c(Cl)c2)cc1,81*,-15
CCc1nnc(NC(=O)c2cc(OC)c(OC)c(OC)c2)s1,1,1
CCCSc1nsc(SCCC)c1C(=O)O,-5,2
Clc1ccc(C2=NN3C(C2)c2ccccc2OC3c2ccco2)cc1 (centres undefined),87*,-2
COc1ccc(C(Nc2cccc(C)n2)c2ccc3ccc(C)nc3c2O)cc1C (centres undefined),89*,-92
SMILES,mHTT-CaM PPI inh,Pf apPOL block
O=[N+]([O-])c1ccc(S(=O)(=O)N2CCCCCC2)cc1,2,3
O=C(O)CN1C(=O)SC(=Cc2ccccc2[N+](=O)[O-])C1=O,-4,5
Cc1c(F)cccc1N1CCC(C(=O)NCCc2ccccn2)C1=O (centres undefined),4,-2
CC(C)n1c(=O)c(N2CCN(C(=O)c3ccccc3)CC2)nc2ccncc21,8,-4
CC1(C)C(C=C(Cl)Cl)C1C(=O)Nc1cccc(C(F)(F)F)c1 (centres undefined),53*,-1
Cc1nn(-c2ccc(C(=O)N3CCN(c4ccccn4)CC3)cc2)c2c1C(=O)CCC2,13,1
COc1ccc(OC)c(C2C3=C(CC(C)(C)CC3=O)Nc3ccc4ncccc4c32)c1 (centres undefined),52*,-5
CCC(CC)c1nc(Cn2ccnc2C)no1,-11,-1
Cc1ccc(CNC(=O)N2CCCN(c3ncccc3-c3nc(C4CC4)no3)CC2)cc1,2,-7
CCNC(=O)C1CC(c2ccccc2)CN(C(=O)c2ccccc2)C1 (centres undefined),-4,2
CN(C)c1ncncc1N1CCC(C(=O)NCc2cccc(C(F)(F)F)c2)CC1,6,-5
O=C(c1ccc(OCC2CCN(C(=O)c3c(F)cccc3F)CC2)cc1)N1CCCCC1,2,-1
CCC(C)NC(=O)N1CCc2c(c(-c3nc(C4CC4)no3)nn2C)C1 (centres undefined),1,1
CCCn1cc2c3c(cccc31)CN(C(=O)NCc1ccc(OC)cc1)CC2,18,-2
Cc1ccc(CNC(=O)C2CCCN(c3ccncc3)C2)o1 (centres undefined),0,-2
O=c1c2ccccc2c(-c2ccc(F)cc2)nn1-c1ccccc1,.,-10
CN(C)c1cccc(C(=O)N2CCc3c(c(C(=O)NCc4ccccc4)nn3C)C2)c1,50*,-5

# Source: PubChem BioAssay
